This is part of a sample that, as a whole, favours compounds with a hit. Of some 79,000 tested, about 15% had one in any assay. A number with no mark means an inactive call. Calls of active or inactive are those of the source. Rule as the data show it: active = growth inhibition above about 70%; inactive = the rest.
Tests used:
[1] = NCI Yeast Anticancer Drug Screen. Data for the rad50 strain (AID 155);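 also: 0% = growth of vehicle-only cultures of the same strain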; conditions: S. cerevisiae rad50 strain growth inhibition; at 50.0 µM; stronger effect = higher value
How it was run: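 Compounds were tested on a yeast strain with an engineered DNA damage repair alteration; the reported value is growth inhibition normalised to vehicle treatment.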

[2] = NCI Yeast Anticancer Drug Screen. Data for the mec2-1 strain (AID 157); conditions: S. cerevisiae mec2-1 strain, at 50.0 µM, stronger effect = higher value
How it was run: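 Each compound was tested on mec2-1 yeast, a strain altered in DNA damage repair or cell cycle control. Growth inhibition is reported relative to vehicle.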

[3] = NCI Yeast Anticancer Drug Screen. Data for the sgs1 mgt1 strain (AID 161);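 also: 0% = growth of cultures given vehicle only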; conditions: S. cerevisiae sgs1 mgt1 strain, at 50.0 µM, stronger effect = higher value
How it was run: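 Read-out: growth inhibition vs vehicle controls. Cells: mutant yeast strain deficient in DNA damage repair.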

[4] = NCI Yeast Anticancer Drug Screen. Data for the cln2 rad14 strain (AID 165);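 also: 0% = growth equal to vehicle treated cultures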; conditions: S. cerevisiae cln2 rad14 strain, at 50.0 µM, stronger effect = higher value
How it was run: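 Test compounds were added to cln2 rad14 yeast cultures; inhibition of growth was then determined by comparison with vehicle treatment.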

[5] = NCI Yeast Anticancer Drug Screen. Data for the bub3 strain (AID 167); conditions: S. cerevisiae bub3 mutant strain, at 50.0 µM, stronger effect = higher value
How it was run: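 Growth of a checkpoint-deficient yeast mutant is measured after compound exposure. Values represent inhibition relative to vehicle.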

[6] = NCI Yeast Anticancer Drug Screen. Data for the mlh1 rad18 strain (AID 175); conditions: S. cerevisiae mlh1 rad18 strain growth inhibition; at 50.0 µM; stronger effect = higher value
How it was run: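 Inhibition values reflect reduced growth of mutant yeast versus vehicle-treated controls following compound exposure; the mutations affect DNA damage repair.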

Structure (SMILES) | growth inhibition [1] | growth inhibition [2] | growth inhibition [3] | growth inhibition [4] | growth inhibition [5] | growth inhibition [6]
CCOC(=O)C(=O)C(=O)NN(C)C1=NCCN1 | -11.4% | -2.05% | 7.45% | -13.6% | 6.55% | 2%
Oc1cc2nc3ccccc3nc2c2ccc(Br)cc12 | -12.8% | -7.45% | 7.7% | -44.6% | -17.7% | -14.1%
O=C(O)C(=Cc1ccc(-c2ccc([N+](=O)[O-])cc2)o1)C(=O)O | 6.95% | 0.7% | -12.8% | 29.9% | 15.8% | 12.4%
C1=C(c2ccccc2)Cc2ccccc21 | 13.4% | 24.4% | 19.9% | -14.8% | 15.4% | 23.9%
COc1ccc2c(c1OC)C1(CCN(C)C)CC(O)CCC1C=C2 (stereo unspecified) | 20.4% | 7.95% | 5.75% | -4.6% | 13.2% | 18.1%
Brc1ccc2c(c1)C1(c3cc(Br)ccc3-2)c2cc(Br)ccc2-c2ccc(Br)cc21 | 2.45% | -5.9% | -13.7% | 22.7% | 5.25% | 3.95%
Cn1cnc([N+](=O)[O-])c1Sc1nnc(C(F)(F)F)n1C | -7.6% | -6.95% | -9.65% | 7.5% | 3.6% | -6.95%
O=C(NCCN1CCCCC1)C(O)(C1CCCCC1)C1CCCCC1 | -6.85% | 7.65% | 12.2% | 19.2% | 9.75% | 3.9%
Cn1c(=O)cc(CCl)c2ccccc21 | 26.9% | 26.6% | 44% | 28.4% | 31.7% | 52%
CN(C)c1ccc(C=C(C(=O)O)C(=O)O)cc1 | -5.2% | 15.3% | -8.1% | 19.4% | 15.7% | 15.5%
O=C1C2=Cc3ccccc3OC2(O)Oc2ccccc21 (stereo unspecified) | 8.1% | 6.4% | -3.35% | 3.35% | 1.8% | -73.2%
CC1CCCCN1CCCO (stereo unspecified) | 14.6% | -32.4% | -22.1% | 3.05% | -14.6% | 17.4%
C/C1=C/C(C)CC(C)OC(=O)C(C)NC(=O)C(Cc2ccc(O)c(I)c2)N(C)C(=O)C(C)NC(=O)C(C)C1 (stereo unspecified) | 92.8% (active) | 93.7% (active) | 52.4% | 90.7% (active) | 92.8% (active) | 91.2% (active)
Nc1nc(N)nc(C2C=CCCC2)n1 (stereo unspecified) | -19.6% | 1.85% | -13% | -32.6% | -11.4% | -18.1%
NCCNC(c1ccccc1)C(O)c1ccccc1 (stereo unspecified) | -8.7% | -0.7% | -1.25% | -33.9% | -41.2% | -4.25%
NCC(c1ccccc1)C1CCCCC1 (stereo unspecified) | 13.2% | -2.35% | 5.05% | -7.5% | -3.9% | 15%
COC(=O)c1nc(=S)[nH]c(C(=O)OC)c1C(=O)c1ccccc1O | 21.9% | 11.9% | 14.1% | 3.4% | 29.1% | 30%
Nc1ccccc1C(F)(F)F | 2.45% | 5.65% | 1.2% | 4.1% | 3.3% | 8.25%
O=C1c2ccccc2C(=O)c2c3c(cc([N+](=O)[O-])c21)OCO3 | -18.2% | 12.1% | 9.05% | 25.7% | -3% | -9.75%
O=[N+]([O-])c1ccc(-c2nc3ccc(Cl)cc3[nH]2)cc1 | -16.1% | 30.9% | 25.2% | 21.9% | 9.55% | 44.5%
CC(C)C1C(=O)CCCC1=O | -10.5% | 9.6% | -5.5% | -12.9% | -17.5% | -3.35%

Structure (SMILES) | growth inhibition [1] | growth inhibition [2] | growth inhibition [3] | growth inhibition [4] | growth inhibition [5] | growth inhibition [6]
O=C(NCCc1[nH]nc2c1C(=O)C=C(Nc1ccccc1)C2=O)OCc1ccccc1 | -29.7% | -15.8% | -32.4% | -21.9% | -29.1% | -52.8%
CCC(C)C(O)CC (stereo unspecified) | -9.5% | -8.55% | 2.3% | 19.4% | 7.6% | -16.2%
Cc1cc(Cl)c(C)c(C)c1O | 22.6% | 5.45% | -20.2% | 16.6% | 1.25% | 21.4%
CCc1cccc(C)c1NC(=O)C(=O)CC(=O)c1ccc(Cl)cc1Cl | 26.9% | 14.8% | 7.65% | -35.4% | 2.15% | 27.2%
CC(C)=CC1C(CO)C1(C)C (stereo unspecified) | -7.8% | -17.2% | 23.8% | -16.6% | -6.25% | -16.9%
CCOc1nc(N)nc(C)c1N=Nc1ccc(C)cc1 | 1.75% | -8.45% | -4.5% | -34.4% | -5.05% | 2.45%
CC1=CC(C)(C)NC(=S)N1c1cccc2c(S(=O)(=O)O)cccc12 | 5.05% | -20.8% | -11.2% | -32.3% | 4.55% | 6.3%
Cc1ccc(NC(=O)Oc2cccc(C(F)(F)F)c2)cc1 | -8.55% | 17.4% | 23.1% | -12.7% | 15.4% | 35.6%
ONc1ccc(Cl)cc1 | -8.85% | -11.8% | -2.7% | -10.8% | 21.1% | -6.6%
Cc1n[nH]c(=O)n1N1C(=O)c2ccccc2C1=O | -1.25% | -10.1% | -25.7% | -3.45% | -19.6% | -26.6%
C=CCCC1(C)OC(C)C(C)O1 (stereo unspecified) | 8.75% | 3.65% | -0.95% | -33% | -5.85% | -4.9%
Cn1c(C(F)(F)F)nc2nc(Cl)c(Cl)nc21 | 16.6% | 0.05% | 20.7% | 21.2% | -32% | 46%
COC(=O)C1=NC(=S)N=C(C(=O)OC)C1(C)C(=O)c1ccccc1 | 4.3% | -6.95% | -12.4% | 0.8% | 3.75% | 18.4%
Cc1ccc(S(=O)(=O)N/N=C2\CCC3(C)C(CCC4C3CCC3(C)C(C(C)CCCC(C)C)CCC43)C2)cc1 (stereo unspecified) | 42.3% | 17.8% | 35.3% | 27.6% | -4% | 33.9%
O=C1c2c(nc3ccccc3c2-c2ccccc2)CN1Nc1ccccn1 | -2.5% | -4.1% | 6.8% | 12.8% | -5.7% | -33.9%
CCOC(=O)c1ccc(N)c(C(O)(C(F)(F)F)C(F)(F)F)c1 | 94.5% (active) | 90.7% (active) | 94.1% (active) | 86.3% (active) | 92% (active) | 95.6% (active)
CCCCNc1ccc2c(C)cc(=O)oc2c1 | -22.9% | -30.6% | -16.9% | 0.7% | -21.4% | -17.4%
CCOC(=O)C1Cc2c([nH]c(=O)[nH]c2=O)OC1c1ccc(OC)cc1 (stereo unspecified) | 26.4% | 7.1% | 6.3% | 19.4% | 27.1% | 8.5%
O=C(OCCSC(=S)N1CCCCC1)c1ccccc1 | -13.5% | -8.6% | 2.4% | -11.9% | 16.6% | -0.4%
Cc1cc2c(=O)cc(-c3ccc(O)cc3)oc2c(C(=O)O)c1C | 2.7% | -4.45% | 14.3% | 24.8% | 0.6% | 4.4%
